Assay outcomes deposited in PubChem BioAssay by several laboratories.
sEH inh: blocks human soluble epoxide hydrolase activity; P34913; recombinant human sEH enzymatic activity assay; inhibition, % at 2 µM; actives 0.34% (n = 91,000); in the data active = inhibition above about 80%
Target sequence (P34913 whole entry, looked up): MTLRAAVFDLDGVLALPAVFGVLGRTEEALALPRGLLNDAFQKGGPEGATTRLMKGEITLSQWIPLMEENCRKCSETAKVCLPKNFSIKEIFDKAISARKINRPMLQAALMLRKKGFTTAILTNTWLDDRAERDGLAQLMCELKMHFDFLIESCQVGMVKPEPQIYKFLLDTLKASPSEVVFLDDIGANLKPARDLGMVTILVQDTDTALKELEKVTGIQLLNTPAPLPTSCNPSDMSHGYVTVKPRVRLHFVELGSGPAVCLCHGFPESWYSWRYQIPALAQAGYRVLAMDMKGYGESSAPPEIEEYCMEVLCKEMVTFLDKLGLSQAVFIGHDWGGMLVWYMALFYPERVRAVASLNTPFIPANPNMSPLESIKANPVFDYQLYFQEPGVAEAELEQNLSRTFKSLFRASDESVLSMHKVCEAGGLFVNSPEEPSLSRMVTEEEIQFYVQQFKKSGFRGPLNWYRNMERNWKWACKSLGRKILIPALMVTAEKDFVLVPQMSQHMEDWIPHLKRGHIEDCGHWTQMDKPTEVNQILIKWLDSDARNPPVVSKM
sEH activator: soluble epoxide hydrolase (human) activation; purified human sEH enzymatic activity, activator screen; activation, % at 2 µM; actives 0.04% (n = 91,000); in the data active = activation above about 37%
MRP1 act: activators of MRP-1 | actives 0.61% (n = 140,000) | H69AR cells + doxorubicin, viability rescue, CellTiter-Glo | viability increase, % at 10 µM;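 active = viability gain under doxorubicin at or above a set limit, the compound median plus 3 SD, cut at about 4.7% in these data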;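 note: MRP-1 overexpressing cells given doxorubicin 25 µM after compound pretreatment; 18-22 h compound pretreatment then 72 h with doxorubicin before readout; 0% = doxorubicin-only wells and 100% = vehicle-treated cells without doxorubicin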
MRP reversal: reverses drug resistance mediated by MRP. H69AR cells + 2 uM doxorubicin, CellTiter-Glo, 72 h. differential viability (reversal), % at 10 µM. actives 0.04% (n = 85,000);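 active = viability drop by adding the cancer drug above about 55%, with treated viability meeting a 40% cutoff, limit read from the data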;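 note: viability without doxorubicin minus viability with 2 µM doxorubicin for each compound; larger differential means the compound sensitizes cells more to doxorubicin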
Measles CPE: protection of cells from measles virus; Measles virus-infected cells, CPE protection, absorbance; protection (pct of control), % at 4 µM; actives 1.5% (n = 140,000); in the data active = protection mostly above about 24%, no sharp cut-off; inactive = mostly below about 26%
sdo1 growth: sdo1-depleted yeast growth rescue; S. cerevisiae sdo1-depleted JHY4D growth rescue, OD600 30 h; active compounds read high; pdr5 snq2 efflux-pump mutant strain; z-score at 10 µM; actives 0.21% (n = 140,000);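 active = z-score above 3 at both the 24 hr and the 30 hr optical density reads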;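 note: z-score against mean and SD of all compound wells on the same plate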
The depositor's hits bear a star; x = no result shown. Compounds with a hit are over-represented: about 2.5% of the library has one in this group of screens.

SMILES | sEH inh | sEH activator | MRP1 act | MRP reversal | Measles CPE | sdo1 growth
Cn1c(=O)c2c(nc(SCCN3CCCCC3)n2Cc2ccccc2)n(C)c1=O | x | x | -3.5 | 13.8 | 76.1* | 0.84
COc1ccc(OCCSc2nnc(-c3ccc(OC)cc3)n2N)cc1 | -11.4 | 11.4 | -0.6 | 4.7 | 13.2 | 0.96
O=C(COC(=O)CCCNC(=O)c1ccc(Cl)cc1)NC1CC1 | 2.0 | -3.2 | -2.1 | 2.1 | 47.6* | -0.16
O=C1CC(=C2c3ccccc3-c3ccccc32)C(=O)N1CCN1CCN(c2cccc(Cl)c2)CC1 | -12.6 | 11.8 | x | -5.7 | x | x
C=C(C)Cn1c(SCC)nc2ccccc2c1=O | -7.1 | 4.5 | -0.8 | 13.5 | 27.8* | -1.02
CCOC(=O)N1CCN(C(=O)CSCC(=O)Nc2nc(-c3ccc(OC)cc3)cs2)CC1 | -1.3 | -2.1 | -0.6 | 7.7 | 4.6 | -0.78
Cc1ccccc1N(CC(N)=O)S(C)(=O)=O | 1.1 | -1.0 | -3.3 | 0.6 | 5.4 | 2.62
O=C(CCCCCn1c(=S)[nH]c2ccccc2c1=O)NCc1ccc2c(c1)OCO2 | 82.9* | -83.4 | -1.9 | x | 4.6 | -1.37
O=C1NC2(CCCCC2)N=C1c1ccc(Br)cc1 | 7.2 | -5.0 | -0.7 | -2.2 | 64.5* | -0.28
Nc1nc(N2CCOCC2)cc(=O)[nH]1 | 8.9 | -9.3 | -0.6 | 1.6 | 11.8 | -0.23
O=S(Cc1ccccc1)CC(O)(c1ccccc1)c1ccccc1 (stereo not given) | -4.6 | 1.8 | -4.5 | x | 2.9 | -0.23
COc1ccc(C2C(C(=O)O)CC(=O)N2C2CCCCC2)cc1 (stereo not given) | 3.4 | 1.6 | 0.7 | 0.5 | 47.6* | -0.42
CC(C)(C)c1ccc(OCC(=O)N/N=C/c2ccsc2)cc1 | x | x | 0.4 | x | 2.7 | -1.04
CCS(=O)(=O)NCC(c1ccco1)N1CCN(c2ccc(F)cc2)CC1 (stereo not given) | x | x | -1.2 | x | 2.4 | -0.24
c1ccc2c(-c3nc(C4CCCCC4)no3)cc(-c3ccncc3)nc2c1 | 5.3 | -2.1 | 7.6* | 2.5 | 15.4 | -0.53
Cc1ccc(C)c(Cc2c(C)nc3c(C(=O)N4CCOCC4)cnn3c2C)c1 | 2.1 | -1.5 | -3.3 | 10.5 | 39.8* | -0.81
Cc1c2cc(O)c(=O)cc-2oc2cc(O)c(O)cc12 | -11.0 | 12.7 | 1.0 | x | 10.6 | 0.57
O=C(CN1CCC(NC(=O)c2ccco2)CC1)Nc1cccc2ccccc12 | 6.8 | -3.8 | -2.9 | 6.7 | 9.4 | -0.47
O=C(CSc1ccccc1)NCc1cccnc1 | x | x | 0.9 | -6.3 | 39.7* | 1.53
CCOC(=O)C(C)Sc1cc(CS(=O)(=O)c2ccccc2)nc(-c2ccccc2)n1 (stereo not given) | 1.0 | 1.1 | -1.4 | x | 8.8 | -0.09
Cc1ccc(N(CC(=O)Nc2cccc(C)c2)S(=O)(=O)c2cccc3nonc23)cc1 | -1.2 | 4.2 | -3.9 | 1.3 | 13.3 | 0.6
CCn1c(COc2ccc(C)cc2)nnc1SCc1nc2ccccc2[nH]1 | 13.6 | -12.6 | 7.6* | -8.1 | 5.2 | -0.42
Cc1scc(C(=O)N/N=C/c2ccc(Cl)s2)c1C | x | x | 1.9 | x | 8.7 | -0.86
CC(Cc1cccs1)NC(=O)Nc1ccc(Cl)cc1 (stereo not given) | 86.8* | -86.4 | 3.0 | x | 15.3 | -0.51
CCOC(=O)C1=C(C)Nc2ncnn2C1c1cccnc1 (stereo not given) | 12.5 | -9.3 | 177.3* | -11.5 | 4.4 | -0.53
SMILES | sEH inh | sEH activator | MRP1 act | MRP reversal | Measles CPE | sdo1 growth
Cc1ccc(-n2nc3c(Cl)nnc(C)c3c2C)cc1 | x | x | -2.2 | x | 18.8 | -0.16
COc1ccnc(Oc2ccc(C)cc2)c1C#N | -4.3 | 3.5 | 0.1 | x | 67.3* | 0.86
COc1ccc(OC)c(-c2cc(C(=O)Nc3c(C)nn(Cc4ccccc4Cl)c3C)no2)c1 | -9.3 | 9.6 | 5.5* | 2.7 | 3.3 | -1.55
CN(C)S(=O)(=O)c1cccc(C(=O)OCC(=O)NC2CCCc3ccccc32)c1 (stereo not given) | x | x | 1.0 | x | 27.6 | 1.14
COc1cc2nc(CN3CCN(c4ncc(C(F)(F)F)cc4Cl)CC3)[nH]c(=O)c2cc1OC | x | x | x | -3.1 | x | x
COc1ccc(-c2nnc3ccc(SCC(=O)N4CCN(c5ccccc5)CC4)nn23)cc1OC | x | x | x | -7.4 | x | x
O=C(NCc1ccco1)c1ccc(COCC(F)(F)C(F)F)cc1 | -4.2 | 3.1 | -2.1 | -7.0 | 32.7* | 0.52
CC(=O)OC(C#CCN1CCOCC1)c1ccccc1 (stereo not given) | -1.3 | 3.2 | -3.1 | -4.7 | 46.3* | 0.51
O=C(NC1CCCC1)C(c1c[nH]c2ccccc12)N(C(=O)Cn1nnc(-c2ccc(Cl)cc2)n1)c1ccccc1 (stereo not given) | 9.9 | -11.7 | 11.0* | x | 10.1 | -0.47
O=[N+]([O-])c1ccc(N2CCCC2)cc1NC(c1ccccc1)c1ccccc1 | -8.3 | 8.6 | -3.4 | x | 9.0 | -0.32
